Shown are actives, neighbours in structure and some others; about 3.5% of the full set was active somewhere.
FBW7 act: human FBW7 E3 ligase activation, primary screen | Q969H0 | AlphaScreen FBW7–phospho-cyclin E peptide binding, activator screen | normalized activity (activation), % at 26.1 µM | 650,000 tested, 0.13% active | AID 1259310; in the data active = normalized activity above about 1.9%;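 note: purified mutant Fbw7 with reduced substrate affinity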
Target sequence (Q969H0 whole entry, looked up): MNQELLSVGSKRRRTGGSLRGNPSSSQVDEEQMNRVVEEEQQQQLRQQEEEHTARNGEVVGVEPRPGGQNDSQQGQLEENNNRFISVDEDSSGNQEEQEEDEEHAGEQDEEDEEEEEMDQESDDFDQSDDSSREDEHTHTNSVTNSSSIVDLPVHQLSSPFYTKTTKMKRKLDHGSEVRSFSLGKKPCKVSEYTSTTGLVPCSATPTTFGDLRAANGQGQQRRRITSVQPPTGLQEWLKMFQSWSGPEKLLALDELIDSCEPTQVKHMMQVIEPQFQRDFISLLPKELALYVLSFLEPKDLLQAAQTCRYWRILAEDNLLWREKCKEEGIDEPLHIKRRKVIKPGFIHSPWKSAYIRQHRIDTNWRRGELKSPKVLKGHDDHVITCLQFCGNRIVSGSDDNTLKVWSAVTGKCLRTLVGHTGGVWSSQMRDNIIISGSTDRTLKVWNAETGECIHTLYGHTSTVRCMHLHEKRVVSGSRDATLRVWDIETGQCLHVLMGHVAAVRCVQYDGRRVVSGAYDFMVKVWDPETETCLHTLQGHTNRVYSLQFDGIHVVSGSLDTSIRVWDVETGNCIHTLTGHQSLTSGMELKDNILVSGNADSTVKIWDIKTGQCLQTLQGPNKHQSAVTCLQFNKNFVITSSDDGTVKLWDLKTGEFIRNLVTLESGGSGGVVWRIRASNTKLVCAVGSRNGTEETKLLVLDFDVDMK
TEAD-YAP inh: TEAD-YAP interaction inhibition | HEK-TIYL cells, TEAD-Gal4/YAP UAS-luciferase luminescence | inhibition, % at 9.12 µM | 640,000 tested, 1.4% active; in the data active = inhibition above about 32%;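 note: 0% = median of test compound wells and 100% = reference inhibitor wells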
MITF inh: blocks human microphthalmia-associated transcription factor. O75030. AlphaScreen MITF homodimerization, bead proximity signal. inhibition, % at 2.6 µM. 650,000 tested, 0.91% active. AID 1259374; in the data active = inhibition above about 50%;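 note: 0% = vehicle wells with protein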
GPR151 activ: activates the human receptor GPR151; Q8TDV0; PathHunter beta-arrestin GPR151 cells, luminescence; activation, % at 11.2 µM; 650,000 tested, 1% active; AID 1508602; in the data active = activation above about 4.9%;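 note: 0% = median of compound wells and 100% = cells with positive control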
GPR151 confirm: human GPR151 activation, confirmation screen; shares compounds with GPR151 activ; GPR151 PathHunter beta-arrestin cells, luminescence, 90 min; % of EA-reagent control over plate median; activation, % at 11.2 µM; 6,700 tested, under 10 active; AID 1508609;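 active = mean percent activation across replicates above the confirmation screen cutoff of 4.91%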
GPR119 counter: activates human GPR119 in a GPR151 counter-screen. shares compounds with GPR151 activ. GPR119 PathHunter beta-arrestin cells, luminescence, 90 min; 0 = compound-well median, 100 = enzyme-acceptor control. activation, % at 11.2 µM. 6,700 tested, 0.3% active;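 active = mean percent activation in the counterscreen above 29.09%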;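 note: counterscreen on off-target GPR119 to flag nonselective hits from the GPR151 activator screen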
* marks the source's active call; other numbers are inactive results; / = no result given.

SMILES | FBW7 act | TEAD-YAP inh | MITF inh | GPR151 activ | GPR151 confirm | GPR119 counter
COc1ccc(-c2noc(CNC(=O)COc3ccccc3C)n2)cc1 | 0 | -6 | -1 | -1 | / | /
COc1ccc2c(c1)CCC2C(=O)Nc1cc(Nc2ccccc2C(N)=O)ccn1 (stereo not given) | 0 | 13 | -2 | 0 | / | /
Cc1ccccc1CSCCNS(=O)(=O)c1ccccc1[N+](=O)[O-] | 0 | 0 | -7 | 5.9* | 0 | -5
O=C(Nc1cccc(Cl)c1Cl)c1ccc(Br)o1 | 0 | -49 | 7 | -1 | / | /
COc1cccc(S(=O)(=O)N2CCC(c3nc(-c4cccs4)no3)CC2)c1 | 1 | -5 | 17 | 8.3* | 0 | 4
O=C(CSc1ncccn1)NCc1cccc(C(F)(F)F)c1 | 0 | -26 | 4 | 5.8* | 0 | -9
Cc1nc2c(C(=O)N3CCCC3)cnn2c(C)c1Cc1cccc(Cl)c1 | 0 | -14 | 15 | 5.5* | 1 | 14
CCOC(=O)c1ccc(N2C(=O)CC(C(=O)OC)=C2C)cc1 | 1 | -16 | 11 | 2 | / | /
COc1cccc(CNc2nn[nH]n2)c1OC | 0 | 8 | 12 | 8.4* | -1 | -7
Cc1ccc2c(c1)SC(C)C(=O)N2Cc1cc(C)on1 (stereo not given) | 0 | 8 | 14 | 0 | / | /
COc1ccc(/C=C2\C(=O)N(c3ccc(Cl)c(C(=O)O)c3)N=C2C)cc1OC | 0 | -6 | 2 | 5.7* | 0 | 11
CC(=O)c1ccc(Nc2c(C)n(C)n(-c3ccccc3)c2=O)cc1 | 0 | -2 | -1 | 1 | / | /
COc1ccc2c(c1)C(=O)c1cc(OC)ccc1-2 | 0 | -13 | 11 | -1 | / | /
CSc1cccc(NC(=O)CN(c2ccc3c(c2)OCO3)S(C)(=O)=O)c1 | 0 | -2 | -8 | 0 | / | /
O=C(C1CCN(C2CCN(C/C=C/c3ccccc3)CC2)CC1)N1CCCC1 | 0 | 0 | 3 | 0 | / | /
CC1CCCN(c2c(-c3ccc(Cl)cc3)c(=O)c2=O)C1 (stereo not given) | 0 | 10 | -3 | 5.9* | 1 | -5
COc1ccccc1C(=O)NC(=S)Nc1ccc2[nH]c(=O)[nH]c2c1 | 0 | -47 | -10 | -1 | / | /
Nc1ncc(Br)cc1S(=O)(=O)N1CCN(C2CCCCC2)CC1 | 0 | 4 | 4 | 13* | 1 | 10
O=C(Nc1ccc2c(c1)OCO2)c1csc(N2CCN(Cc3ccc4c(c3)OCO4)CC2)n1 | 0 | 4 | 0 | 6.4* | 1 | 6
COc1cc(C=Nc2cccc(Cl)c2)c(O)c([N+](=O)[O-])c1 | 0 | 6 | 5 | -1 | / | /
COC(=O)c1c(N)sc(C)c1-c1cccc(Cl)c1 | 0 | 1 | -5 | 6.0* | 1 | 18
COc1ccccc1-c1cnn2c(N3CCCCC3CCO)ccnc12 (stereo not given) | 0 | -7 | -22 | -1 | / | /
COc1ccc(N2C(=O)CC(N3CCN(Cc4ccccc4)CC3)C2=O)cc1 (stereo not given) | 1 | -8 | 13 | 0 | / | /
Cc1nc(C)n(-c2ccc(Nc3nccc(-c4cc(F)cc(-c5cnn(C)c5)c4)n3)cc2)n1 | 0 | -1 | 9 | -1 | / | /
COc1ccc(-c2nc(Nc3ccc(N4CCOCC4)cc3)c3ncn(Cc4ccc(C(F)(F)F)cc4)c3n2)cc1 | 0 | 9 | -1 | 12* | 0 | -7
SMILES | FBW7 act | TEAD-YAP inh | MITF inh | GPR151 activ | GPR151 confirm | GPR119 counter
N#Cc1c(SCC(=O)O)nc(N2CCCCC2)c2c1CCCC2 | 0 | 5 | -1 | 0 | / | /
Cc1cc(C)c2[nH]c(=O)c(CN(CCCO)C(=O)c3cccnc3)cc2c1 | 1 | 4 | 14 | 0 | / | /
CSC1=NSC2=NC(=O)/C(=C\c3ccc([N+](=O)[O-])cc3)C(=N)N12 | 0 | -43 | 5 | 11* | 2 | 1
O=c1c2ccccc2cnn1-c1ccc(Cl)c(Cl)c1 | 0 | -27 | 11 | 1 | / | /
CCOC(=O)C(=CNc1cc(C)nn1-c1ccccc1)C(=O)OCC | 0 | 0 | 0 | 6.6* | -1 | -10
CC[C@@H]1NC(=O)[C@@H]2C[C@H](NC(=O)c3cccc(F)c3F)CN2C1=O | 0 | 9 | 6 | 9.7* | 0 | 5
CCOc1c(Cl)cc(CNCC(C)C)cc1OC | 0 | 11 | 1 | 6.2* | -1 | -14
CC1=NN(c2ccccc2)C(=O)/C1=C\c1cc(C)n(-c2cccc([N+](=O)[O-])c2)c1C | 0 | 9 | 14 | 0 | / | /
CC(NCC(=O)Nc1ccc(Br)cc1)C1CC2CCC1C2 (stereo not given) | 0 | 27 | 4 | -1 | / | /
CCc1ccc(-n2c(SCc3cc(=O)n4c(C)cccc4n3)nc3[nH]ncc3c2=O)cc1 | 0 | -7 | 1 | 5.8* | 1 | 11
CC(C)(C)c1ccccc1NC(=O)CCl | 0 | 5 | 5 | -1 | / | /
Cc1ccc(CC(CC(=O)O)C(=O)O)cc1 (stereo not given) | 0 | -1 | 1 | 6.8* | -1 | -14
Cc1ccc(C(=O)NCN2CCN(c3ccccc3)CC2)cc1 | 0 | 9 | 7 | 6.0* | 0 | -7
O=C(CN(Cc1ccccc1F)S(=O)(=O)c1ccc(Cl)cc1)NCCCO | 0 | 11 | 5 | 6.0* | 1 | 8
COc1cc([N+](=O)[O-])ccc1NC(=S)N1CCN(c2ccc(C(C)=O)cc2)CC1 | 0 | 0 | -6 | 7.3* | 0 | -7
O=C(/C=C/c1ccccc1)NCCOC(=O)Nc1ccccc1 | 1 | -1 | 11 | 9.8* | 1 | 5
CCOC(=O)c1nc(Nc2ccc(OC(C)C)cc2)c2ccccc2n1 | 0 | 5 | 7 | 8.8* | 2 | 6
COc1ccc2c(=O)c(-c3ccc4c(c3)OCCO4)coc2c1 | 0 | -67 | 8 | -1 | / | /
O=C(CC1S\C(=N/N=C/C=C/c2ccccc2)NC1=O)Nc1ccccc1F (stereo not given) | 0 | 1 | -11 | 7.8* | 1 | -3
O=C(c1ccc([N+](=O)[O-])c(Br)c1)N(c1ccccn1)c1ccccn1 | 0 | 13 | 1 | 1 | / | /
CNC(=O)/C(C#N)=C/c1ccc(-c2nc3ccccc3s2)o1 | 0 | -58 | -5 | 5.5* | -1 | -1
COc1cc(-c2nc3cnccn3c2NCc2ccco2)cc(OC)c1OC | 0 | 5 | -2 | 1 | / | /
CC(=O)c1ccc(OC(C)C)c(CSC(=N)N)c1 | 1 | 6 | 13 | 6.5* | 0 | 2
